Bioassay records: PubChem, National Center for Advancing Translational Sciences (NCATS)
An excerpt weighted towards active compounds, which were near 6.9% of everything screened.
Vif-A3G inh: inhibitors of Vif-APOBEC3G interaction; AID 602310; HeLa A3G-eYFP + Vif (tagged APOBEC3G with the HIV-1 protein that degrades it), YFP fluorescence, overnight; Potency, µM (highest dose often 46.1 µM), for inactives: at the highest dose activity, negative = active, hits mostly inhibitors; Q9HC16; 410,000 tested, 0.076% active; further: potency means the concentration at half of the fitted maximal effect; on the % scale 0 is the no-effect control and ±100 the full control effect; nearly all actives have a fitted effect of over 60% in size
Target sequence (Q9HC16 whole entry, looked up): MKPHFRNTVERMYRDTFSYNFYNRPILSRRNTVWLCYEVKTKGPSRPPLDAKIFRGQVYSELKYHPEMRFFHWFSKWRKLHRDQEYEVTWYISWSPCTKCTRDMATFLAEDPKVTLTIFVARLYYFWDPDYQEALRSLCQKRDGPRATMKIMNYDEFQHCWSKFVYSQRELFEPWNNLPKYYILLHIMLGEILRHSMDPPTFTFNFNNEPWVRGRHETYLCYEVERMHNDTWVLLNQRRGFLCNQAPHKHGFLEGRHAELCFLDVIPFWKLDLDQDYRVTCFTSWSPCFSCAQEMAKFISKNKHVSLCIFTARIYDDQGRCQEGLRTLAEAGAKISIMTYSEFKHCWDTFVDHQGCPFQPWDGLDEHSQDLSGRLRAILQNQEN
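HeLa cells stably expressing Vif and C-terminally eYFP-tagged A3G, seeded overnight at 37 deg C, then exposed to compound by pintool overnight at 37 deg C. Rise in yellow fluorescence (Ex 488/Em 500-530, Acumen) marks blocked Vif-driven A3G degradation.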
Vif-A3F inh: blocks the Vif interaction with APOBEC3F | Potency, µM (series often up to 46.1 µM), for inactives: at the top dose activity, negative = active | 390,000 tested, 0.2% active | HeLa A3F-eYFP + Vif (tagged APOBEC3F with the HIV-1 protein that degrades it), YFP fluorescence increase; further: potency means the concentration at half of the fitted maximal effect; % of control where 0% means no effect; nearly all actives have a fitted effect of over 65% in size
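HeLa cells stably expressing A3F-eYFP plus Vif, plated and incubated overnight at 37 deg C, then exposed to compounds overnight at 37 deg C. Blocked degradation read as raised yellow fluorescence (Ex 488/Em 500-530).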
MCF10A rerep: inducers of DNA re-replication in MCF 10A breast cells; MCF 10A DNA re-replication, Hoechst nuclear intensity, 48 h; 350,000 tested, 2.9% active; Potency, µM (top dose mostly 46.1 µM), inactives show at the top dose activity, positive = re-replication, usual class: activators; further: potency means the concentration at half of the fitted maximal effect; % of control where 0% means no effect; nearly all actives have a fitted effect of over 50% in size
SW480 rerep: inducers of DNA re-replication in SW480 colon cancer cells; SW480 DNA re-replication, Hoechst DNA content imaging, 48 h; Potency, µM (highest dose often 46.1 µM), for inactives: at the highest dose re-replication activation, most hits filed as activators; 340,000 tested, 1.8% active; AID 624297; further: potency means the concentration at half of the fitted maximal effect; % of control where 0% means no effect; nearly all actives have a fitted effect of over 55% in size
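Treated cells incubate 48 hr (37 C, 5% CO2), are stained 40 min with Hoechst, and nuclear fluorescence is enumerated; a rise in nuclei with high DNA signal marks re-replication.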
Giardia killer: kills Giardia lamblia; Giardia lamblia trophozoite viability; activity change, % at 7.66 µM, hits read low; 340,000 tested, 0.15% active; in the data active means activity change below about -80%; inconclusive means between about -30% and that limit;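 further: parasites exposed to compound for two days anaerobically before the ATP read; on the % scale 0 is the no-effect control and ±100 the full control effect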
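Each well holds 100 Giardia trophozoites and compound. After two days (48 hrs) at 37 deg C in anaerobic conditions, ATP is quantified by luminescence.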
IL1B secr inh: blocks inflammasome-driven IL-1 beta release; THP-1 LPS/ATP IL-1B secretion, AlphaLISA, 16 h; stronger effect = lower value; activity change, % at 57.5 µM; 360,000 tested, 4.7% active; in the data active means activity change below about -50%; inconclusive means mostly about -30% to -49%; further: on the % scale 0 is the no-effect control and ±100 the full control effect
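Secreted IL-1B measured by AlphaLISA bead assay after 16 h compound exposure of THP-1 cells; compounds (final up to 57.5 uM) added 1 h before LPS (250 ng/mL) and ATP (1.25 mM) stimulation; lower signal means less secretion.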
The depositor's hits bear a star; ? = inconclusive; . = no result shown. Unless noted, the call rests on the fitted dose curve; in most records, active means well fitted curve in the direction sought with a large enough effect; inconclusive means small, poorly fitted or top-dose-only effect, or another doubt; inactive means no such curve, though single readings can be large; an effect the other way counts as inactive or inconclusive.

SMILES | Vif-A3G inh | Vif-A3F inh | MCF10A rerep | SW480 rerep | Giardia killer | IL1B secr inh
Cc1ccc(-c2noc(CCC(=O)NCCCN3CCN(c4ccc(F)cc4)CC3)n2)cc1 | -1% | 4% | 7% | ? | 17 | -68*
COc1cccc2c(Cl)c(CC=C(Cl)Cl)c(C)nc12 | -1% | 1% | 2% | -10% | 3 | -50*
Cc1cccc(C2=NN(c3ccccc3)[C@@H](C(=O)N3CCOC3=O)[C@@H]2c2ccc([N+](=O)[O-])cc2)c1 | 2% | 0% | -8% | 17% | 12 | -1
COc1ccc(-n2cc(CNCc3cnc4ccccn34)c(-c3cccc(F)c3)n2)cc1 | -2% | -2% | ? | 9% | -7 | -73*
CC(C)(C)CC(C)(C)SSc1n[nH]c(=S)s1 | 2% | ? | -7% | ? | -2 | -73*
Cc1cc(C)cc(OCC(=O)Nc2cccc(S(=O)(=O)NC3=NCCC3)c2)c1 | -27% | -7% | ? | 21µM* | -15 | -2
Cc1ccc(-n2c(SCC(=O)NCC3CCCO3)nc3n[nH]c(C)c3c2=N)cc1Cl (configuration not stated) | -1% | -4% | 11% | -7% | -16 | -18
O=[N+]([O-])c1ccc(COc2ccc(-c3[nH]ncc3-c3ccc(Cl)cc3)c(O)c2)cc1 | -12% | 3% | 23µM* | ? | 15 | -92*
CCOc1c2ccc(C(=O)NCc3ccc(C(F)(F)F)cc3C(F)(F)F)cc2nn1C | -2% | 1% | 24% | 3% | 35 | -51*
O=c1c2ccccc2oc2ccc(Oc3ccccc3)cc12 | 0% | -4% | -5% | -1% | -25 | -10
COc1cc(OC)c(NC(=O)CN2CCCN(Cc3ccccc3C)S2(=O)=O)cc1Cl | -1% | -3% | . | . | . | .
CN(C)c1ccc(CNC(=O)C2CCN(C(=O)c3ccc(-n4ccc5ccccc54)s3)CC2)cc1 | 1% | 0% | . | . | . | .
CCOc1ccccc1NC(=S)Nc1ncccc1C | -26% | -7% | 18µM* | ? | -3 | -28
CCOc1c(Cl)cc(CNC(C)(C)CC(C)(C)C)cc1OC | 0% | -5% | 8.2µM* | 4% | -3 | -12
C=CCC[C@@H](Cc1ccc(F)cc1)C(=O)OC[C@@H](Cc1c[nH]c2ccccc12)NC(=O)[C@H](CC=C)CC(=O)N[C@H](CO)Cc1ccccc1 | -10% | 7% | 16µM* | -3% | -4 | 91
CCCOc1ccccc1/C=C1\SC(N2CCCCC2)=NC1=O | -12% | -3% | ? | 9% | 5 | -61*
COc1cc(NC(=O)c2nn(-c3ccc(F)cc3)c(=O)n(C)c2=O)cc(OC)c1OC | 6% | 0% | . | . | . | .
Cc1ccc2nc(N(CCCN(C)C)C(=O)c3ccc4c(c3)CCCC4)sc2c1 | -24% | 0% | ? | ? | -15 | -100*
CC1CCN(S(=O)(=O)c2ccc3nc(NCc4ccccc4)ccc3c2)CC1 | 4% | 3% | . | . | . | .
Cc1ccc(Cl)cc1NC(=O)Cn1c(=O)n(CCC(=O)NCc2ccc3c(c2)OCO3)c(=O)c2sccc21 | -2% | 0% | . | . | . | .
COc1ccc(-c2nn(-c3ccccc3)cc2/C=C/C(=O)O)cc1[N+](=O)[O-] | ? | 5% | ? | ? | ? | 10
CN(C)c1ccc(C=c2c3ccccc3n3c2cc(-c2ccccc2)[n+]3C)cc1 | 1% | ? | -9% | ? | -17 | -102*
COc1ccc(/C=C2\N=C(C(C)(C)C)OC2=O)c(OC)c1 | 4% | 11% | 23µM* | -1% | 12 | 31
CCn1nnnc1NCc1ccc(OCc2ccc(F)cc2Cl)c(OC)c1 | 2% | 2% | 2% | -15% | 4 | -58*
CN(C)CCCN(C(=O)c1ccc(S(=O)(=O)N2CCCCC2)cc1)c1nc2cc3c(cc2s1)OCO3 | 3% | -7% | 14% | 11% | -3 | -63*
SMILES | Vif-A3G inh | Vif-A3F inh | MCF10A rerep | SW480 rerep | Giardia killer | IL1B secr inh
Cc1cc(C)cc(N2C(N)=NC(N)=NC2c2cccc(Cl)c2)c1 (configuration not stated) | -1% | -1% | 9% | -8% | 14 | -54*
COc1ccc(C(=O)c2ccc(Br)cc2)c2ccccc12 | -26% | -7% | 7.3µM* | -2% | 8 | 0
Cc1cccc2sc(NC(=O)c3ccc(Cl)s3)nc12 | -5% | -1% | 16µM* | -3% | -21 | -16
CCOc1ccc(NC(=S)NNc2ccnc3cc(Cl)ccc23)cc1 | -13% | -5% | 25% | ? | -1 | -89*
Cc1ccc(S(=O)(=O)N2CC3C(=O)C[C@@H](c4ccccc4)N(S(=O)(=O)c4ccccc4Cl)C3CC2c2ccccc2)cc1 (some centres not stated) | . | . | . | . | . | -14
Cc1ccc(S(=O)(=O)/N=C(/Nc2ccc([N+](=O)[O-])cc2[N+](=O)[O-])c2ccccc2)cc1 | -1% | -11% | ? | 1% | ? | -67*
O=C(NCc1ccc(OC(F)(F)F)cc1)c1cccc2c1C(=O)c1ccc(N3CCCC3)cc1S2(=O)=O | -10% | -6% | 10% | 0% | -6 | 20
COc1cccc(CN(C(=O)c2ccc(C(C)(C)C)cc2)C2CCS(=O)(=O)C2)c1 (configuration not stated) | -1% | 2% | . | . | . | .
CCOC(=O)Cn1c(=O)n(-c2ccccc2OC)c2nc(-c3ccccc3C)nc(C(N)=O)c21 | -13% | 4% | . | . | . | .
Cc1ccc2nc(-c3cccnc3)cc(C(=O)Nc3ccccc3[N+](=O)[O-])c2c1 | -14% | 3% | 15µM* | ? | 4 | -15
CC(C)c1ccc(OCC(=O)NCC(c2ccc(Cl)cc2)N2CCOCC2)cc1 (configuration not stated) | 2% | 0% | . | . | . | .
O=C1CCC(C(=O)OCC(=O)N2N=C3/C(=C\c4ccccc4)CCCC3C2c2ccccc2)N1 (configuration not stated) | 0% | -6% | 15% | 14% | 14 | 8
Cc1nnc(NC(=O)CSc2nc(C(C)C)nc3ccccc23)s1 | ? | -7% | 2% | ? | 8 | 8
O=C(Nc1ncnc2nc[nH]c12)c1ccccc1 | -1% | . | . | . | 16 | .
COc1ccc(CNC(=O)C2CC(c3cccc([N+](=O)[O-])c3)=NO2)cc1 (configuration not stated) | 0% | 1% | 9.2µM* | 0% | 5 | 16
COc1ccc(-c2nc(SCC(=O)NCc3ccco3)c(-c3ccccc3)[nH]2)cc1OC | 0% | 0% | 21µM* | 1% | 5 | -18
Cc1ccc(Oc2ccc(C(=O)NCc3ccncc3)cc2)cc1 | -1% | -8% | 2% | 2% | 44 | -51*
CN(Cc1nccs1)C(=O)c1ccc2nc(Cc3ccccc3F)oc2c1 | 2% | -11% | 0% | 2% | 6 | -9
CNC(=O)/C(C#N)=C/c1c(N(Cc2ccccc2)Cc2ccccc2)nc2c(C)cccn2c1=O | -9% | 0% | ? | 0% | 3 | ?
CCN(CC)CCN(C(=O)c1ccc(C(=O)c2ccccc2)cc1)c1nc2cc3c(cc2s1)OCO3 | 2% | -5% | 10% | -8% | 10 | -55*
CCc1ccc2oc(-c3ccc(C)c(NC(=O)COc4ccc(Cl)cc4)c3)nc2c1 | 1% | . | . | . | . | .
CCOC(=O)Cn1c(=NC(=O)C2COc3ccccc3O2)sc2cc(S(N)(=O)=O)ccc21 (configuration not stated) | 3% | 5% | 0% | -3% | 14 | -13
CCC(C(=O)Nc1cc(C)ccc1C)n1c(=O)c(C(F)(F)F)nc2ccccc21 (configuration not stated) | 4% | -4% | . | . | . | .
